Data on 16 compounds can be found in PubChem BioAssay AID493170 (National Center for Advancing Translational Sciences (NCATS), 2011).

Structures are written as SMILES. Results filed as inconclusive are left out. Where a call stands in place of a potency, no number is given. Activity calls are given as the source filed them. Calls come from the whole dose curve; as a rule, active = well fitted inhibition curve with a large enough effect; inconclusive = small, poorly fitted or top-dose-only effect, or effect the other way; inactive = flat fitted curve, though single readings scatter.
Potency is the fitted concentration of half-maximal effect.

Sequence of Ubiquitin carboxyl-terminal hydrolase 2 (Homo sapiens) (O75604 whole entry, looked up): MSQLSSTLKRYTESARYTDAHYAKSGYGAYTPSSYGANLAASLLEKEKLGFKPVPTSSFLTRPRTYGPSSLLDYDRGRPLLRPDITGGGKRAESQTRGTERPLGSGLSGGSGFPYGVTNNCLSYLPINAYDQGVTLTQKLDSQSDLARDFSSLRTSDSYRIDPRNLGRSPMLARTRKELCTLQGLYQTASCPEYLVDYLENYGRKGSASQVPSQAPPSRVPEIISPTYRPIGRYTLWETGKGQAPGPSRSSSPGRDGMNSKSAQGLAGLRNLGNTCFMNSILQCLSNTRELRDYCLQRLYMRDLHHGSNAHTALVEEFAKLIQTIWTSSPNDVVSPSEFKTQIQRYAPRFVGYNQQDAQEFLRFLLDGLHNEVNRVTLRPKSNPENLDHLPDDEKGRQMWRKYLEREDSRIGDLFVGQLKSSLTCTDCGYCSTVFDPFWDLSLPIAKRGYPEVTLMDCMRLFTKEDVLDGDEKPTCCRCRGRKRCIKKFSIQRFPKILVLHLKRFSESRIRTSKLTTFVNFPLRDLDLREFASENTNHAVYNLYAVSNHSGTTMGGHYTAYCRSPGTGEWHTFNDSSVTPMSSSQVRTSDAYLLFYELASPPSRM

This assay addresses Ubiquitin carboxyl-terminal hydrolase 2 (Homo sapiens) (UniProt O75604). Put plainly: Ub-rhodamine 110 based assay for inhibitors Ubiquitin-specific Protease USP2a. Note: nearly all actives have a fitted effect of over 50% in size. The settings on record: USP2a Ub-rhodamine110 cleavage, fluorescence; series mostly up to 38.3 µM. In a few lines: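 Kinetic fluorescence (485/531 nm) read each minute over 7 min after adding Ub-Rhod110 (150 nM final) to USP2a (5 nM final). The enzyme had 30 min RT exposure to compounds beforehand in Tris pH 8.0 buffer with CaCl2, CHAPS and beta-ME.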
`COc1ccccc1N1CCN(c2cc(C)nc3nc(C)nn23)CC1`: the Potency entry was “inactive”.

For `Cc1ccc(NC(=O)CN2C(=O)N/C(=C/c3ccco3)C2=O)cc1`, the Potency was 3.98 µM (active).

Regarding `O=[N+]([O-])c1cc(-c2ccc(/C=N\n3cnnc3)o2)cc([N+](=O)[O-])c1`, the Potency is 11.2 µM (active).

As for `CNc1sc(C(=O)c2ccc(F)cc2)c(N)c1-c1nc2ccccc2s1`, the Potency result was “inactive”.

In the case of `CCCCC1CCC(C(=O)Nc2ccc(S(=O)(=O)Nc3nccs3)cc2)CC1` (stereo unspecified), the Potency was 10 µM (active).

With `Cc1ccccc1OCc1nc2ccccc2c(=O)n1N`, the Potency result was “inactive”.

With `COc1ccc(CC(=O)c2ccccc2C(=O)O)cc1`, the Potency result is “inactive”.

As to `COC(=O)C1CCN(C(=O)COC(=O)CC(NC(N)=O)c2ccc(Cl)cc2)CC1` (stereo unspecified), the Potency result is “inactive”.

As to `C/C(=N/NC(=O)c1cc2ccccc2cc1O)C1C(=O)c2ccccc2C1=O`, the Potency was 1.78 µM (active).

Regarding `Cc1ccc(Nc2nc(N)nc(CN3CCN(C(=O)c4ccco4)CC3)n2)cc1Cl`, the Potency entry was “inactive”.

Consider `Cc1cnc(N)c2c(=O)oc3ccccc3c12`, for which the Potency entry was “inactive”.

In the case of `CC(=O)N1CCCc2cc(S(=O)(=O)CCC(=O)N3CCN(c4cccc(C)c4)C(C)C3)ccc21` (stereo unspecified), the Potency result is “inactive”.

In the case of `C=CC[C@H](CC(=O)N[C@H](CO)Cc1ccccc1)C(=O)N[C@H](COC(=O)[C@@H](CC=C)CC(=O)OC(C)(C)C)Cc1c[nH]c2ccccc12`, the Potency entry was “inactive”.

Take `Cc1ccc2oc(=O)c3cnn(CC(=O)NCCCOC(C)C)c3c2c1`: the Potency entry was “inactive”.

For `CCO[C@H]1OC(C(=O)N2CCCCCCC2)=C[C@@H](c2ccc(C(F)(F)F)cc2)[C@@H]1CCCO`, the Potency entry was “inactive”.

Consider `CN(C)c1ccc(-c2ccccc2)nn1`, for which the Potency result is “inactive”.
